Assay results published in the antibiotic and cytotoxicity screens of Wong et al. (2023).
Hit rate of the full screen: of about 39,000 compounds, about 3,300 (8.5%) were called active. Shown is part of a subset that was picked to be rich in actives.

System: HepG2
Assay: cytotoxicity call (relative viability < 0.9)
Settings: 10 µM

SMILES	cytotoxicity call
C[C@@H]1CN([C@H](C)CO)C(=O)Cc2cc(NC(=O)c3ccncc3)ccc2O[C@H]1CN(C)S(=O)(=O)c1cn(C)cn1	inactive
O=C(C[C@H]1CC[C@H]2[C@@H](COC[C@@H](O)CN2C(=O)c2ccc3c(c2)OCO3)O1)NC1Cc2ccccc2C1	inactive
C[C@@H]1CN([C@@H](C)CO)C(=O)Cc2cc(NC(=O)Nc3ccc(C(F)(F)F)cc3)ccc2O[C@@H]1CN(C)C(=O)Nc1ccc(F)cc1	active
CO[C@H]1CN(C)C(=O)c2ccc(NC(=O)C3CC3)cc2OC[C@@H](C)N(C(=O)C2CCOCC2)C[C@H]1C	inactive
C[C@H]1CN([C@@H](C)CO)C(=O)c2c(c3ccccc3n2C)-c2ccccc2CO[C@H]1CN(C)C(=O)Nc1ccc(-c2ccccc2)cc1	active
C[C@@H]1CN([C@@H](C)CO)C(=O)c2cc(NS(C)(=O)=O)ccc2O[C@H]1CN(C)Cc1ccc(C(F)(F)F)cc1	inactive
C[C@@H]1CCCCO[C@H](CN(C)C(=O)Cc2ccccc2)[C@@H](C)CN([C@H](C)CO)C(=O)c2cc(NS(=O)(=O)c3ccc(Cl)cc3)ccc2O1	inactive
COC[C@@H]1c2nnn(C)c2CCN1S(=O)(=O)c1cn(C)cn1	inactive
CCO[C@@H]1OC(C(=O)N2CCN(Cc3ccc4c(c3)OCO4)CC2)=C[C@H](c2ccc3c(c2)OCO3)[C@H]1CCCO	inactive
COc1ccc(S(=O)(=O)Nc2ccc3c(c2)C(=O)N([C@H](C)CO)C[C@@H](C)[C@H](CN(C)C(=O)Nc2ccc(C(F)(F)F)cc2)OCCCC[C@H](C)O3)cc1	inactive
CC1(C)C(=O)C=CC2(C)C1CC(=O)C1(C)C2CCC2(C)C(c3ccoc3)OC(=O)C3OC321 (stereo not drawn)	active
C[C@H]1CN([C@@H](C)CO)C(=O)c2cccc(NC(=O)c3ccc(-c4nccs4)cc3)c2O[C@H]1CN(C)C(=O)Nc1ccc(F)cc1	inactive
COc1ccc(NC(=O)Nc2ccc3c(c2)C(=O)N([C@@H](C)CO)C[C@H](C)[C@H](CN(C)S(=O)(=O)c2cccs2)OCCCC[C@@H](C)O3)cc1	inactive
OC[C@H]1O[C@H]([S][Au])[C@H](O)[C@@H](O)[C@@H]1O	active
C[C@H](CO)N1C[C@H](C)[C@H](CN(C)Cc2ccc(Cl)c(Cl)c2)OCCCC[C@H](C)Oc2ccc(NC(=O)Nc3ccc(F)cc3)cc2C1=O	active
C[C@@H]1CCCCO[C@@H](CN(C)C(=O)C2CCCCC2)[C@H](C)CN([C@H](C)CO)C(=O)c2cc(NC(=O)c3ccccc3)ccc2O1	inactive
CN(C)CCOC(C)(c1ccccc1)c1ccccn1.O=C(O)CCC(=O)O (stereo not drawn)	inactive
Cc1cnc(CNC(=O)[C@H]2C[C@H]3[C@@H](CCN3S(C)(=O)=O)O2)cn1	inactive
Cn1cnc(CCNC(=O)C[C@H]2CC[C@@H]3[C@H](COC[C@H](O)CN3C(=O)Nc3ccc(Cl)cc3)O2)c1	active
COC1=C(CC=C(C)C)C(=O)c2ccccc2C1=O	active
C[C@@H]1CCCCO[C@H](CN(C)C(=O)CCCN(C)C)[C@@H](C)CN([C@@H](C)CO)C(=O)c2cc(N(C)C)ccc2O1	inactive

SMILES	cytotoxicity call
C[C@@H]1CN([C@@H](C)CO)C(=O)c2cccc(NC(=O)c3ccc(-c4nccs4)cc3)c2O[C@H]1CN(C)C(=O)Nc1ccc(F)cc1	inactive
C[C@@H]1CCCCO[C@H](CN(C)C(=O)Nc2ccc(C(F)(F)F)cc2)[C@H](C)CN([C@@H](C)CO)C(=O)c2cc(NC(=O)Nc3cccc4ccccc34)ccc2O1	inactive
C[C@@H]1CN([C@@H](C)CO)C(=O)Cc2cc(NC(=O)Cc3ccccc3)ccc2O[C@@H]1CN(C)S(=O)(=O)c1ccccc1	inactive
C[C@H]1CN([C@@H](C)CO)C(=O)c2cc(NC(=O)Nc3ccccc3)ccc2O[C@H]1CN(C)Cc1ccc(C(F)(F)F)cc1	inactive
C[C@H](CO)N1C[C@H](C)[C@@H](CN(C)Cc2ccc(Oc3ccccc3)cc2)Oc2ccc(NC(=O)Nc3ccc4c(c3)OCO4)cc2CC1=O	inactive
Cc1noc(C)c1S(=O)(=O)N(C)C[C@H]1OCCCC[C@@H](C)Oc2ccc(NC(=O)Nc3ccc(C(F)(F)F)cc3)cc2C(=O)N([C@H](C)CO)C[C@@H]1C	active
O=C(O)C12CC(C1)C2	inactive
C[C@@H]1CN([C@@H](C)CO)C(=O)c2cccc(NS(=O)(=O)c3ccccc3)c2O[C@@H]1CN(C)S(C)(=O)=O	inactive
CN1C(=O)c2ccccc2C1=O	inactive
C[C@H]1CN([C@@H](C)CO)C(=O)Cc2cc(NC(=O)Nc3ccc(F)cc3)ccc2O[C@@H]1CN(C)Cc1ccc(-c2ccccc2)cc1	active
C[C@@H]1CCCCO[C@@H](CN(C)Cc2ccc(C(F)(F)F)cc2)[C@H](C)CN([C@H](C)CO)C(=O)c2cc(NS(=O)(=O)c3ccccc3)ccc2O1	inactive
COc1ccc(NC(=O)N(C)C[C@H]2OCCCC[C@@H](C)Oc3ccc(NC(=O)c4ccncc4)cc3C(=O)N([C@@H](C)CO)C[C@H]2C)cc1	inactive
COc1ccc(CN(C)C[C@H]2OCCCC[C@H](C)Oc3ccc(NS(=O)(=O)c4ccc(C)cc4)cc3C(=O)N([C@@H](C)CO)C[C@H]2C)cc1	inactive
COc1ccc(CN(C)C[C@H]2Oc3ccc(NC(=O)Nc4cccc5ccccc45)cc3C(=O)N([C@@H](C)CO)C[C@@H]2C)cc1	inactive
C[C@@H]1CN([C@H](C)CO)C(=O)c2cc(NC(=O)Nc3ccccc3)ccc2O[C@H]1CN(C)Cc1ccc(Oc2ccccc2)cc1	active
C[C@@H]1CN([C@@H](C)CO)C(=O)Cc2cc(NS(C)(=O)=O)ccc2O[C@H]1CN(C)C(=O)NC1CCCCC1	inactive
COC[C@H](C)N1C[C@H](C)[C@@H](CN(C)Cc2ccc(Oc3ccccc3)cc2)Oc2c(NC(=O)c3ccncc3)cccc2C1=O	active
C[C@@H]1CN([C@@H](C)CO)C(=O)CCCn2nncc2CO[C@@H]1CN(C)S(=O)(=O)c1ccc2c(c1)OCCCO2	inactive
C[C@@H]1CCCCO[C@H](CN(C)Cc2ccc(Cl)c(Cl)c2)[C@@H](C)CN([C@@H](C)CO)C(=O)c2cc(NS(=O)(=O)c3ccccc3)ccc2O1	active
COc1ccc(NC(=O)N(C)C[C@@H]2OCCCC[C@H](C)Oc3ccc(NS(=O)(=O)c4ccc(OC)cc4)cc3C(=O)N([C@H](C)CO)C[C@@H]2C)cc1	inactive
COc1ccc(NC(=O)Nc2ccc3c(c2)CC(=O)N([C@@H](C)CO)C[C@@H](C)[C@@H](CN(C)Cc2ccc(C(F)(F)F)cc2)O3)cc1	active

SMILES	cytotoxicity call
C[C@H](CO)N1C[C@H](C)[C@@H](CN(C)Cc2ccc3c(c2)OCO3)OCCCC[C@H](C)Oc2ccc(NC(=O)Nc3cccc4ccccc34)cc2C1=O	inactive
C[C@@H]1CCCCO[C@H](CN(C)Cc2ccc(Cl)c(Cl)c2)[C@@H](C)CN([C@@H](C)CO)C(=O)c2cc(NC(=O)NC3CCCCC3)ccc2O1	inactive
O=C(CCCN1CC=C(n2c(=O)[nH]c3ccccc32)CC1)c1ccc(F)cc1	inactive
C[C@@H]1CN([C@H](C)CO)C(=O)Cc2cc(NC(=O)Nc3ccccc3)ccc2O[C@H]1CN(C)Cc1ccc(-c2ccccc2)cc1	inactive
O=C(Cc1cccs1)N1c2ccccc2Sc2ccccc21	active
Cc1ccc(-c2csc(-c3ccc(CN)cc3)n2)cc1	inactive
C[C@@H]1CCCCO[C@@H](CN(C)CC2CCCCC2)[C@@H](C)CN([C@@H](C)CO)C(=O)c2cc(NC(=O)Nc3ccc4c(c3)OCO4)ccc2O1	active
C[C@@H]1CN([C@H](C)CO)S(=O)(=O)c2ccc(-c3ccc(C(=O)N(C)C)cc3)cc2O[C@H]1CN(C)C(=O)Cc1ccccn1	inactive
COc1ccc(S(=O)(=O)N(C)C[C@@H]2OCCCC[C@@H](C)Oc3ccc(NC(=O)Nc4c(C)noc4C)cc3C(=O)N([C@@H](C)CO)C[C@H]2C)cc1	inactive
Cc1noc(C)c1NC(=O)Nc1cccc2c1O[C@H](CN(C)C(=O)Nc1cccc3ccccc13)[C@H](C)CN([C@H](C)CO)C2=O	inactive
CC(=O)N[C@H](Cc1ccc2ccccc2c1)C(=O)N[C@H](Cc1ccc(Cl)cc1)C(=O)N[C@H](Cc1cccnc1)C(=O)N[C@@H](CO)C(=O)N[C@@H](Cc1ccc(NC(=O)[C@@H]2CC(=O)NC(=O)N2)cc1)C(=O)N[C@H](Cc1ccc(NC(N)=O)cc1)C(=O)N[C@@H](CC(C)C)C(=O)N[C@@H](CCCCNC(C)C)C(=O)N1CCC[C@H]1C(=O)N[C@H](C)C(N)=O	inactive
C[C@H]1CCCCO[C@@H](CN(C)S(=O)(=O)c2ccccc2)[C@@H](C)CN([C@@H](C)CO)C(=O)c2cc(NC(=O)C3CCCCC3)ccc2O1	inactive
CN1CCN(C(=O)C[C@H]2CC[C@H]3[C@@H](COC[C@H](O)CN3C(=O)C3CC3)O2)CC1	inactive
C[C@@H]1CN([C@@H](C)CO)C(=O)c2cc(NC(=O)c3ccccc3)ccc2O[C@@H](C)CCCCO[C@@H]1CN(C)S(=O)(=O)c1cccs1	inactive
COc1ccc(S(=O)(=O)N(C)C[C@H]2Oc3ccc(NC(=O)Cn4cnnn4)cc3C(=O)N([C@@H](C)CO)C[C@H]2C)cc1	inactive
O=C(/C=C/c1ccc(O)c(O)c1)O[C@H]1[C@H](O)[C@@H](O)[C@H](OCCc2ccc(O)c(O)c2)O[C@@H]1CO	inactive
C[C@H](CO)N1C[C@H](C)[C@H](CN(C)S(C)(=O)=O)Oc2ncc(C#Cc3cccnc3)cc2C1=O	inactive
C[C@H]1CCCCO[C@@H](CN(C)C(=O)Nc2ccc(C(F)(F)F)cc2)[C@@H](C)CN([C@@H](C)CO)C(=O)c2cc(NS(=O)(=O)c3cccs3)ccc2O1	inactive
COCCNC(=O)C[C@@H]1CC[C@H]2[C@@H](COC[C@H](O)CN2C(=O)Nc2ccc3c(c2)OCO3)O1	inactive
Cc1noc(C)c1S(=O)(=O)N(C)C[C@H]1Oc2ccc(NC(=O)C3CCCCC3)cc2CC(=O)N([C@@H](C)CO)C[C@H]1C	inactive
CN1C(=O)c2cc(NC(=O)Cc3cccs3)ccc2OC[C@@H]2O[C@H](CC(=O)NCc3ccc(-c4ccccc4)cc3)CC[C@@H]21	active
